Reference: PubChem BioAssay AID1159580 (chemical genetic matrix, 2015)
Where “and” joins values, the source holds several entries; their conditions need not be identical. Identical values can stand only once. The campaign covered roughly 5,500 compounds. About 2,000 (36%) were called active. Not shown: some 18% with an inconclusive outcome. No stated cut-off is given here; in the data, active means normalized growth mostly below about 0.91 (no sharp cut-off); inconclusive means no clear call, values can overlap the other calls; inactive means mostly above about 0.92. The list shows a part of the results.

Assay: chemical genetic growth profiling, strain panel (AID 1159580);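 further: tested at 20 µM; growth read once vehicle control cultures reached saturation at 30 °C; 1 = growth at the plate median or of vehicle wells; lower values mean less growth of the strain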
Conditions: S. cerevisiae deletion strains, growth OD

Measured: normalized growth

C[C@]12CCC(=O)C=C1CCC1C2C(=O)C[C@@]2(C)C1CC[C@]2(O)C(=O)CO (stereo partly drawn)
inactive: locus YAL013W, strain DEP1, hits give low values 1 | locus YAL021C, strain ccr4, hits give low values 1.01 | locus YAL026C, strain drs2, hits give low values 1 | locus YAL030W, strain snc1, hits give low values 1 | locus YBL061C, strain skt5, hits give low values 1 | locus YBR009C, strain hhf1, hits give low values 0.992 | locus YBR021W, strain FUR4, hits give low values 1 | locus YBR023C, strain chs3, hits give low values 1.01 | locus YBR171W, strain sec66, hits give low values 1.01 | locus YBR229C, strain ROT2, hits give low values 1 | locus YBR231C, strain swc5, hits give low values 0.986 | locus YBR279W, strain paf1, hits give low values 1 | locus YCL011C, strain gbp2, hits give low values 1.01 | locus YCL016C, strain dcc1, hits give low values 1 | locus YCL029C, strain bik1, hits give low values 1.01 | locus YCL061C, strain MRC1, hits give low values 0.999 | locus YCL069W, strain vba3, hits give low values 1 | locus YCR088W, strain abp1, hits give low values 1.01 | locus YDL005C, strain med2, hits give low values 0.993 | locus YDL035C, strain GPR1, hits give low values 1.02 | locus YDL040C, strain nat1, hits give low values 1 | locus YDL074C, strain BRE1, hits give low values 1.05 | locus YDL101C, strain DUN1, hits give low values 1 | locus YDL134C, strain PPH21, hits give low values 0.986 | locus YDL185W, strain tfp1, hits give low values 1.01 | locus YDL192W, strain arf1, hits give low values 1.02 | locus YDR001C, strain nth1, hits give low values 1 | locus YDR069C, strain doa4, hits give low values 0.988 | locus YDR101C, strain arx1, hits give low values 1.04 | locus YDR137W, strain rgp1, hits give low values 1.01 | locus YDR159W, strain sac3, hits give low values 0.981 | locus YDR162C, strain NBP2, hits give low values 0.984 | locus YDR195W, strain ref2 0.973 | locus YDR297W, strain sur2, hits give low values 1 | locus YDR318W, strain mcm21, hits give low values 0.986 | locus YDR334W, strain swr1, hits give low values 1.01 | locus YDR335W, strain msn5, hits give low values 1.01 | locus YDR388W, hits give low values 1.01 | locus YDR392W, strain spt3, hits give low values 0.929 | locus YDR502C, strain sam2, hits give low values 1.01 | locus YEL003W, strain gim4, hits give low values 1.01 | locus YEL037C, strain rad23, hits give low values 1.01 | locus YEL061C, strain CIN8 (second series), hits give low values 1.01 | locus YEL061C, strain CIN8, hits give low values 0.998 | locus YER015W, strain faa2, hits give low values 1 | locus YER016W, strain bim1, hits give low values 1 | locus YER110C, hits give low values 1.01 | locus YER111C, strain swi4, hits give low values 1 | locus YER155C, strain BEM2 (second series), hits give low values 1 | locus YER155C, strain BEM2, hits give low values 1 | locus YER167W, strain BCK2, hits give low values 0.994 | locus YFR010W, strain ubp6, hits give low values 1 | locus YGL078C, strain dbp3, hits give low values 1.02 | locus YGL086W, strain mad1, hits give low values 1.02 | locus YGL167C, strain pmr1, hits give low values 1 | locus YGL173C, strain kem1, hits give low values 1.01 | locus YGL227W, strain vid30, hits give low values 1 | locus YGL240W, strain doc1, hits give low values 0.975 | locus YGL248W, strain PDE1, hits give low values 0.984 | locus YGL253W, strain hxk2, hits give low values 1.01 | locus YGR078C, strain PAC10, hits give low values 0.986 | locus YGR135W, strain pre9, hits give low values 0.968 | locus YGR229C, strain SMI1, hits give low values 0.989 | locus YGR252W, strain gcn5, hits give low values 0.976 | locus YHR013C, strain ard1, hits give low values 0.979 | locus YHR027C, strain rpn1, hits give low values 1.01 | locus YHR030C, strain SLT2, hits give low values 0.995 and 0.999 | locus YHR079C, strain IRE1 (second series), hits give low values 1.01 | locus YHR079C, strain IRE1, hits give low values 0.985 | locus YHR094C, strain hxt1, hits give low values 0.996 | locus YHR129C, strain ARP1, hits give low values 1 | locus YHR142W, strain chs7, hits give low values 1.02 | locus YHR200W, strain rpn10, hits give low values 0.999 | locus YIL066C, strain RNR3, hits give low values 0.987 | locus YIL073C, strain SPO22, hits give low values 1.04 | locus YIL125W, strain kgd1, hits give low values 1.01 | locus YIR030C, strain dcg1, hits give low values 0.997 | locus YJL092W, strain hpr5, hits give low values 1.01 | locus YJL095W, strain BCK1 (second series), hits give low values 1.01 | locus YJL095W, strain BCK1, hits give low values 0.975 and 0.986 | locus YJL115W, strain asf1, hits give low values 1.01 | locus YJL129C, strain trk1, hits give low values 1.01 | locus YJL134W, strain LCB3, hits give low values 1 | locus YJL154C, strain vps35, hits give low values 1.02 | locus YJL164C, strain tpk1, hits give low values 0.996 | locus YJL166W, strain qcr8, hits give low values 0.987 | locus YJL168C, strain set2, hits give low values 1.01 | locus YJL187C, strain SWE1 (second series), hits give low values 0.994
